The values below come from PubChem BioAssay (NCI).

The structures appear in SMILES notation. The panel holds about 83,000 compounds, 20% with a hit somewhere; the sample as a whole holds those more often.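 Cells were grown in 96-well plates and exposed to the test compound at a single concentration for 48 hours; results are reported as percent growth, with values below 10 considered active.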 A number with no mark means an inactive call. Calls of active or inactive are those of the source.

The assay has as its system MDA-MB-468 breast. Kind of assay: NCI-60 one-dose screen, 48 h (100 = growth as untreated, 0 = no growth, -100 = all killed). Particulars: 10 µM unless noted.
Regarding `Nc1nc(Cl)c2ncn(Cc3cc4c(cc3I)OCO4)c2n1`, the growth is 7.98% (active).

Take `CCCCCCCCCCCCCCCCCC1=NC(C)(C)CN1CC(C)O` (stereo not given): the growth was 115%. Next, `CCCCCCCC1(C)NC(=O)NC1=O` (stereo not given): 115%.

For `COc1ccc(/C=C2\COc3ccc(O)cc3C2=O)cc1OC`, the growth was 103%. Turning to `CCOC(=O)c1c(C)c2c(n1Cc1ccccc1)CSCC2=O`, the growth is -9.03% [100 µM] (active). Next, `CCCCC[C@H]1C/C=C2/C(=O)C=C[C@@H]2C/C=C\CCCC(=O)O[C@@H](CCCCC)C/C=C2/C(=O)C=C[C@@H]2C/C=C\CCCC(=O)O1`: -27.8% (active). For the compound `COc1cc(/C=C2\C(=O)Nc3cc(Cl)ccc32)ccc1OCc1ccc(F)cc1`, the growth was 93%. `CN(C)CCC(=O)C1CC1`: the growth is 104%. For `CCCCCc1ccc(S(=O)(=O)Nc2cccc(-c3csc(NCCN4CCN(C)CC4)n3)c2)cc1`, the growth was 87.3%.

On to `O=C(Nc1ccc(F)cc1F)c1cc(I)ccc1O`, for which the growth was -1.05% (active).

Consider `COC1=CC(c2ccc[nH]2)=N/C1=C\c1[nH]c(C)c(C(=O)CCC(=O)Oc2ccc3c(c2)CCC2C3CC[C@]3(C)[C@@H](O)CC[C@@H]23)c1C` (stereo not given in full), for which the growth was 39.4%. Then `CSc1ccc(/C(=N/N=C(N)N)c2ccccc2)cc1`, with 44.8%. Next, `CC(=O)Nc1nc(C(=O)N2N=C(C)/C(=C/c3cccs3)C2=O)cs1`: 103%; `Cc1cn(C2CCCCO2)c(=O)nc1NO` (stereo not given): 65%. Next, `CCN(CC)CCCOc1ccc2ncnc(Nc3ccc(Oc4cccc(C(F)(F)F)c4)c(Cl)c3)c2c1`: -64.7% (active).
